From PubChem BioAssay
VDR inh: blocks the human vitamin D receptor; actives 0.93% (n = 400,000); P11473; VDR-SRC2-3 peptide fluorescence polarization, 2 h; AID 504847; Potency, µM, without a hit: max response, negative = inhibition, usual class: inhibitors; further: potency means the concentration at half of the fitted maximal effect; on the % scale 0 is the no-effect control and ±100 the full control effect
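Inhibition of the VDR/SRC2-3 peptide interaction is quantified by fluorescence polarization. Compounds (23 nl, pintool) incubate with the reagents for 2 hours at ambient room temperature.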
PI5P4Ka inh: PI5P4K alpha (human) kinase inhibition | PI5P4Kalpha enzyme, ADP-Glo luminescence, 60 min; active compounds read low | max response, % | actives 1.2% (n = 330,000); active means max response of -50% or lower; inconclusive means between -30% and -50%; inactive means -30% or higher; further: value at the top dose of about 77 µM; on the % scale 0 is the no-effect control and ±100 the full control effect
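Single end-point luminescence (ADP-Glo) quantified ADP from PI5P4Kalpha turnover; ATP 5 microM final, 1 h at RT, 0.1% CHAPS and 0.28 mM EGTA in HEPES pH 7.4.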
PLK1 PBD inh: inhibitors of human PLK1 polo-box domain binding; Potency, µM, for inactives: max response, negative = inhibition, hits mostly inhibitors; AID 720504; actives 2.8% (n = 360,000); Plk1 PBD binding of FITC phosphopeptide, fluorescence polarization; P53350; further: potency means the concentration at half of the fitted maximal effect; series mostly up to about 57 µM; on the % scale 0 is the no-effect control and ±100 the full control effect; nearly all actives have a fitted effect of over 65% in size
TCR act: activators of T cell receptors; primary human leukocytes, anti-CD3, IL-2 HTRF, 48 h; Potency, µM (top dose mostly 9.22 µM), for inactives: at the top dose activation of IL-2 secretion, actives largely listed as activators; 330,000 tested, under 10 active; AID 504894; further: % of control where 0% means no effect
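HTRF read-out of IL-2 secretion: europium cryptate donor excited at 320nm, d2 acceptor emission at 665nm. Cells were primary human leukocytes incubated 48 hr with compounds and a-CD3 beads, supplying TCR signal only.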
FEN1 inh: human FEN1 inhibition. P39748. Recombinant FEN1 flap cleavage, fluorescence, 15 min. Potency, µM (series often up to 114 µM), inactives show at the highest dose activity change, negative = inhibition, actives largely listed as inhibitors. actives 0.35% (n = 390,000). AID 588795; further: potency means the concentration at half of the fitted maximal effect; on the % scale 0 is the no-effect control and ±100 the full control effect; nearly all actives have a fitted effect of over 65% in size
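Recombinant FEN1 (10 nM) was preincubated with pin-transferred compounds for 15 min at room temperature, then flap DNA substrate (50 nM final) was added. Plates were read at 0 and 15 min, and normalized concentration–response data were fitted to a four-parameter Hill equation.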
WRN helicase inh: WRN helicase (human) inhibition | WRN helicase unwinding, fluorescent forked duplex, kinetic | actives 0.46% (n = 360,000) | Potency, µM (top dose mostly 114 µM), inactives show at the top dose activity change, negative = inhibition, most hits filed as inhibitors; further: potency means the concentration at half of the fitted maximal effect; on the % scale 0 is the no-effect control and ±100 the full control effect; nearly all actives have a fitted effect of over 55% in size
Target sequence (Q14191 whole entry, looked up): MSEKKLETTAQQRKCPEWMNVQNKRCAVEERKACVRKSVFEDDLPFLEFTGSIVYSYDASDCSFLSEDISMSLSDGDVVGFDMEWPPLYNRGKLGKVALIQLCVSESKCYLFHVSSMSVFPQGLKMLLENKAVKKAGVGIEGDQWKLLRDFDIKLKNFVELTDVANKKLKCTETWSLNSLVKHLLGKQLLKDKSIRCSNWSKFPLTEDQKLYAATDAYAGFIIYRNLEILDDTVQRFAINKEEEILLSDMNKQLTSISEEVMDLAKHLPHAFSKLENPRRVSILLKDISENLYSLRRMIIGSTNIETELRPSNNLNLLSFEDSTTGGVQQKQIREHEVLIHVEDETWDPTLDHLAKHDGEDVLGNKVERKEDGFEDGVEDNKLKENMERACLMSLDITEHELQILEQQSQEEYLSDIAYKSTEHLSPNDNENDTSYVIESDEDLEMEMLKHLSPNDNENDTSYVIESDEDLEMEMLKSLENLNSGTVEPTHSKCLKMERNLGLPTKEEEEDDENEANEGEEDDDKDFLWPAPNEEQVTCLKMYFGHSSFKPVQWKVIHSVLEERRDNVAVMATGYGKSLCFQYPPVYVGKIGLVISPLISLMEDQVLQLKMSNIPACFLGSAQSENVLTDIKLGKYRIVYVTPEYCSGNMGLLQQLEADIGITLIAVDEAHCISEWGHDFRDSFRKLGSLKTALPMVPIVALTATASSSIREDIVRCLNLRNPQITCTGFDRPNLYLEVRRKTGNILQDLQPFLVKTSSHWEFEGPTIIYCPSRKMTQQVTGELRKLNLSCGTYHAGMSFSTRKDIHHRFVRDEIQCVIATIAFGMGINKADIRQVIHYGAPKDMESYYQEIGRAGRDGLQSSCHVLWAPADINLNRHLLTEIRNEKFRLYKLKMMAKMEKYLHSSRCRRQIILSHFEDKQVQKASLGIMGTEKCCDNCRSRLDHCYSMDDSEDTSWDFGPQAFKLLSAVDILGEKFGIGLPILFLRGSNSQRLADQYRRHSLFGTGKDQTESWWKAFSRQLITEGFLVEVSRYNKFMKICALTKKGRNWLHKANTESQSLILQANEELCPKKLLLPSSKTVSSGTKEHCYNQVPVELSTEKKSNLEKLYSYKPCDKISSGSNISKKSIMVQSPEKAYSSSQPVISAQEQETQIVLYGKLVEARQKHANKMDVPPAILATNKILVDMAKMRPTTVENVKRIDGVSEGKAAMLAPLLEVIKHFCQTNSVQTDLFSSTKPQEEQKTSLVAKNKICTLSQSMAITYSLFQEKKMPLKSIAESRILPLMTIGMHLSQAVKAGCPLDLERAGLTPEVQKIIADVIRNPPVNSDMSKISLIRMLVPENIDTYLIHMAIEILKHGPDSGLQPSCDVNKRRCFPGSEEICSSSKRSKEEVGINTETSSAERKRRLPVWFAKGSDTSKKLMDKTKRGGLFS
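Kinetic red-fluorescence monitoring (525/598 nm) tracks WRN helicase activity after 100 nM fluorophore-quencher forked duplex and 2 mM ATP are added to 20 nM enzyme pretreated 15 min at room temperature with compound.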
Active calls of the source: *; ? = inconclusive; . = not tested or not shown; ! = not confirmed by another sample; [ ] = dose if it differs, or a comment. Hits are enriched below; roughly 3.7% of the tested compounds scored in any of these assays. Unless noted, the call rests on the fitted dose curve; in most records, active means well fitted curve in the direction sought with a large enough effect; inconclusive means small, poorly fitted or top-dose-only effect, or another doubt; inactive means no such curve, though single readings can be large; an effect the other way counts as inactive or inconclusive.

SMILES	VDR inh	PI5P4Ka inh	PLK1 PBD inh	TCR act	FEN1 inh	WRN helicase inh
COc1cc2c(cc1OC)-c1n[nH]c(=S)n1C(C)(C)C2	-3.8%	-24.9	?	1.5%	-0.9%	-0.5%
CCN(CC)[C@@H](C)CN1c2ccccc2Sc2ccccc21	-8.4%	.	.	.	.	.
COc1cc(/C=N/n2c(C3CCCCC3)n[nH]c2=S)cc(Br)c1O	11.5%	-62.0*	-6.9%	-0.9%	5.3%	-0.9%
CN(C)c1cccc2c(/C=N/O)ccc(N(C)C)c12	1.6%	3.4	-15.9%	3.9%	1.0%	2.9%
CCc1ccc(NC(=O)C2CCN(S(=O)(=O)c3c(C)noc3/C=C\c3ccc(OC)cc3)CC2)cc1	-15.0%	.	.	.	-1.2%	.
COc1cccc(CNc2nccn(-c3cc(C)cc(C)c3)c2=O)c1	5.2%	.	.	.	2.7%	.
COc1cc2c(cc1NS(=O)(=O)c1cccc(C#N)c1)n(C)c(=O)n2C	6.0%	.	.	.	-6.0%	.
O=C(c1ccc2c(c1)N(Cc1cccc(Cl)c1)C(=O)c1ccccc1S2(=O)=O)N1CCCC1	-3.0%	.	.	.	1.1%	.
CCCC(=O)Oc1c(Sc2ccc(C)cc2)c(C)nn1-c1ccccc1	17.8µM*	.	.	.	?	.
COc1cccc(Cn2nnc(C(=O)Nc3ccc(C)cc3)c2N)c1	11.5%	-0.8	-6.4%	0.7%	-5.2%	-4.3%
CC1(C)CC(=O)C=C(Nc2cccc(F)c2)C1	0.9%	0.6	29.9µM*	3.7%	0.4%	6.4%
Cc1ccc(-c2nnn3c2nc(NCCc2ccccc2)c2ccccc23)cc1	-2.7%	.	.	.	19.4%	.
CCc1ccc(C(=O)COC(=O)C(Cc2c[nH]c3ccccc23)NC(=O)c2ccc(CC)cc2)cc1 (configuration not stated)	2.4%	.	.	.	-17.6%	.
CCC(=O)c1ccc(OCCSc2ncccn2)cc1	-5.6%	6.6	26.7µM*	3.3%	-11.0%	-2.4%
CCCCC(CC)C(=O)Nc1ccc(C)c(O)c1 (configuration not stated)	?	-2.8	29.9µM*	-3.7%	-1.8%	7.4%
COc1cc(C(=O)NCC(c2cccnc2)N2CCc3ccccc32)cc(OC)c1OC (configuration not stated)	-5.1%	.	.	.	3.1%	.
O=C(CSc1nc2ccccc2nc1Cc1ccccc1)Nc1ccccc1C(F)(F)F	-6.2%	.	.	.	-7.1%	.
CC(C)(C)c1ccc(-c2nc(SCC(=O)Nc3ccc(Cl)cc3)[nH]c(=O)c2C#N)cc1	1.6%	.	.	.	20µM*	.
COc1ccccc1C(=O)/C=C/c1ccc(N2CCCCC2)c([N+](=O)[O-])c1	79.4µM*	-6.1	-13.7%	0.5%[46.1 µM]	-11.0%	1.6%
CCCn1c(=O)c(C(=O)NCCc2ccccc2)c(O)c2ccccc21	6.1%	11.0	-12.0%	-4.4%	1.2%	7.7%
Cc1ccccc1-c1nc(CN2CCC(C(=O)NCc3ccc(F)cc3)CC2)c(C)o1	-13.7%	.	.	.	-10.1%	.
COc1cc(OC)cc(C(=O)NCC(=O)OCC(=O)N2CCc3ccccc32)c1	?	?	26.7µM*	-2.9%	-6.2%	-0.8%
CN(C)c1cc(F)c(C=O)cc1F	.	.	.	.	-6.1%	.
Clc1ccccc1-c1nc(Nc2ccncc2)c2ccccc2n1	35.5µM*	.	.	.	.	.
COc1cccc(-n2c(C)nc3c(cnn3-c3ccc(Cl)cc3)c2=O)c1	-4.1%	-12.9	21.2µM*	1.2%	-10.7%	1.6%
SMILES	VDR inh	PI5P4Ka inh	PLK1 PBD inh	TCR act	FEN1 inh	WRN helicase inh
CC(/C=N/n1c(-c2n[nH]c3c2CCC3)n[nH]c1=S)=C\c1ccco1	-4.1%	-59.5*	-24.1%	0.4%	-13.5%	-5.7%[11.6 µM]
CCOCCCn1c(=NC(=O)c2cccnc2)c(C(=O)OCC)cc2c(=O)n3ccccc3nc21	?	27.6	18.9µM*!	3.9%	-2.1%	4.6%[11.6 µM]
Cc1ccc(-c2csc3n[nH]c(=S)n23)cc1	-33.1%	-95.1*	-29.0%	7.9%	?	-25.6%
CN(CP(=O)(O)C(O)c1ccccc1)S(C)(=O)=O (configuration not stated)	1.3%	-4.8	0.0%	-1.8%	-1.2%	-0.2%
CC(=O)c1cccc(NC(=O)N2CCCC2C(=O)Nc2cccc(C)c2)c1 (configuration not stated)	-1.2%	-1.0	-1.5%	-2.7%	11.7%	2.9%
CNc1sc(C(=O)c2ccc(F)cc2)c(N)c1-c1nc2ccccc2s1	-14.9%	.	21.2µM*	0.9%	12.9%	3.0%
CCOc1ccc(-c2c(C)nn3c(C)c(C(=O)NCC(C)c4ccccc4)cnc23)cc1OCC (configuration not stated)	3.6%	.	.	.	-6.7%	.
CCCN1CNc2c(c(=O)[nH]c(=S)n2CCc2ccc(Cl)cc2)C1	-0.6%	.	.	.	3.2%	.
Cc1cc(C)c(NC(=O)c2cc(S(=O)(=O)N3CCOCC3)ccc2F)c(C)c1	?	-24.4	10.6µM*	7.2%	-6.4%	-4.0%
Cc1ccc(NC(=S)c2ccc3ccccc3n2)c(C)c1	79.4µM*	0.4	13.4µM*	0.9%	-4.4%	-18.3%
COc1cc(/C=C2\SC(=O)N(Cc3ccc(Cl)cc3)C2=O)cc([N+](=O)[O-])c1O	-3.3%	-80.9*	23.8µM*	-3.5%	?	-5.7%[11.6 µM]
CCN1CCN(C(=S)NCCOC)CC1	-17.7%	-18.3	29.9µM*	1.0%	17.5%	1.9%
O=C(COc1ccccc1C(=O)Nc1ccccc1)Nc1cccc(Cl)c1	.	.	.	.	4.5%	.
Cc1ccc(C(=O)NC(=S)Nc2ccc(S(=O)(=O)N3CCN(C)CC3)cc2)cc1	-4.7%	-6.5	?	-0.9%	-7.9%	-33.9%
COc1ccc(OC)c(C2CC(=O)N3CN(c4ccc(C)c(Cl)c4)CSC3=C2C#N)c1 (configuration not stated)	15.8µM*	-101.7*	?	-0.3%	?	-5.2%
O=C(CSc1ncn[nH]1)c1ccc2c(c1)OCCO2	?	.	?	2.9%	0.6%	-6.6%
[S-]C(=Nc1ccc(Cl)cc1)N[n+]1ccccc1	?	-8.7	16.8µM*	1.9%[46.1 µM]	-0.2%	-28.3%
C/C=C\C=C\C(=O)Nc1cccc(C2=NOC3(C2)C[C@H](C(N)=O)N(C(=O)c2ccccc2C(=O)c2ccccc2)C3)c1 (some centres not stated)	-26.9%	-51.7*	-1.0%	6.1%	-14.5%	-0.7%
CC(OC(=O)CSc1ccc([N+](=O)[O-])cc1)C(=O)NCc1ccccc1 (configuration not stated)	79.4µM*	?	4.74µM*	0.8%	3.2%	50.1µM*
O=C(Nc1ccc2[nH]c(=S)sc2c1)Nc1ccccc1F	?	-72.2*	21.2µM*	6.0%	-18.9%	-4.2%
Cc1ccc(CSc2ncc(Cl)c(C(=O)Oc3ccc(F)cc3)n2)cc1	4.7%	.	.	.	-14.1%	.
Cc1[nH]n(-c2ccccc2)c(=O)c1-c1ccc(Cl)cc1	-11.1%	-7.5	26.7µM*	0.3%	-1.4%	5.3%
Cc1cccc(OCC(=O)N/N=C2/SCC(=O)N2Cc2ccco2)c1	-28.9%	-18.3	10.6µM*	6.5%	-11.3%	-6.7%[57.1 µM]
